Reference: PubChem BioAssay (NCATS)
Results filed as inconclusive are left out. Active and inactive are the calls of the source. The call rests on the fitted dose curve; in most records, active means well fitted curve in the direction sought with a large enough effect; inconclusive means small, poorly fitted or top-dose-only effect, or another doubt; inactive means no such curve, though single readings can be large; an effect the other way counts as inactive or inconclusive.

Assays:
[1] = system: MCC-13; test: qHTS assay to identify novel small-molecules to repurpose for Merkel cell carcinoma treatment (AID 1296009); details: MCC and control cell lines, CellTiter-Glo viability, 72 h; series mostly up to 46 µM; further: nearly all actives have a fitted effect of over 60% in size
In short: (§1)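 72 hr, 37 degree celsius; NPC 8-pt / MIPE 11-pt dose response; compound pinned in DMSO; CellTiter-Glo, 10 min RT, luminescence; normalized to no-cell and DMSO controls.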

[2] = system: MCC-26; test: as above; details: MCC and control cell lines, CellTiter-Glo viability, 72 h; series mostly up to 46 µM
In short: as §1

[3] = system: MKL-1; test: as above; details: MCC and control cell lines, CellTiter-Glo viability, 72 h; series mostly up to 46 µM
In short: as §1

[4] = system: MKL-2; test: as above; details: MCC and control cell lines, CellTiter-Glo viability, 72 h; series mostly up to 46 µM
In short: as §1

[5] = system: UISO; test: as above; details: MCC and control cell lines, CellTiter-Glo viability, 72 h; series mostly up to 46 µM
In short: as §1

[6] = system: WaGa; test: as above; details: MCC and control cell lines, CellTiter-Glo viability, 72 h; series mostly up to 46 µM
In short: as §1

[7] = system: C33A; test: Primary qHTS to identify gynecologic anti-cancer compounds using libraries of approved drugs and bioactive compounds (AID 1345084); details: Gynecologic cancer cell panel viability, ATPlite luminescence, 48 h; series mostly up to 57.5 µM; further: nearly all actives have a fitted effect of over 55% in size
In short: (§2)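 Cells, 1,000 per well, were allowed to settle for 16 h at 37 C before compound addition. Five concentrations were tested for 48 h, and viability was read by ATPlite luminescence after 15 min at room temperature.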

[8] = system: CAOV3; test: as above; details: Gynecologic cancer cell panel viability, ATPlite luminescence, 48 h; series mostly up to 57.5 µM
In short: as §2

Measured: Potency

NCC(=O)O
inactive: all assays above

CCC(C(=O)NC(=O)NC(C)=O)c1ccccc1 (stereo not drawn)
inactive: all assays above

CN1C(=O)c2ccccc2C1=O
inactive: all assays above

CCN(CC)CCN
inactive: all assays above

O=C(NN1CCCC1)NS(=O)(=O)c1ccc(Cl)cc1
inactive: all assays above

Nc1ccc([N+](=O)[O-])c(C(F)(F)F)c1
inactive: all assays above

CCN1CCN(C(=O)N[C@@H](C(=O)N[C@@H]2C(=O)N3[C@@H]2SC(C)(C)[C@H]3C(=O)O)c2ccccc2)C(=O)C1=O
inactive: all assays above

N[C@@H](Cc1cc(I)c(O)c(I)c1)C(=O)O
inactive: all assays above

O=C(O)c1ccccc1S
inactive: all assays above

CCC(=O)O[C@]1(C(=O)COC)[C@@H](C)C[C@H]2[C@@H]3CCC4=CC(=O)C=C[C@]4(C)C3(F)[C@@H](O)C[C@@]21C (stereo partly drawn)
inactive: all assays above

CC(C)(C)c1cc(C=O)cc(C(C)(C)C)c1O
inactive: all assays above

O=C(OCC1(COC(=O)c2cccnc2)CCCC(COC(=O)c2cccnc2)(COC(=O)c2cccnc2)C1O)c1cccnc1
inactive: all assays above

O=C(O)Cc1ccccc1Oc1ccc(Cl)cc1Cl
inactive: all assays above

COC(=O)C1=C(C)NC(C)=C(C(=O)OCCc2ccc(N3CCN(C(c4ccccc4)c4ccccc4)CC3)cc2)C1c1cccc([N+](=O)[O-])c1 (stereo not drawn)
inactive: all assays above

CNC[C@H](O)[C@@H](O)[C@H](O)[C@H](O)CO
inactive: all assays above

C/C(=N\O)[C@@H](C)NCC(C)(C)CN[C@H](C)/C(C)=N/O
inactive: all assays above

CCO[C@H](Cc1ccc(OCCc2ccc(OS(C)(=O)=O)cc2)cc1)C(=O)O
inactive: all assays above

Cc1oc(=O)oc1COC(=O)[C@@H]1N2C(=O)[C@@H](NC(=O)[C@H](N)c3ccccc3)[C@H]2SC1(C)C
inactive: all assays above

Nc1c(NC/C=C\COc2cc(CN3CCCCC3)ccn2)c(=O)c1=O
inactive: all assays above

CCN(CC)CC(=O)Nc1c(C)cccc1C(=O)OC
inactive: all assays above

CCCCNc1ccc(C(=O)OCCN(CC)CC)cc1
inactive: all assays above

OC(CCCN1CCCCC1)(c1ccccc1)c1ccccc1
inactive: all assays above

CCOC(=O)C(=O)c1csc(NC=O)n1
inactive: all assays above

COC(=O)c1ccc(NC(C)=O)cc1OC
inactive: all assays above

O=C(O)C1CCC1
inactive: all assays above

CCOC(=O)c1ccc(OCCN2C[C@H](O)[C@@H](O)[C@H](O)[C@H]2CO)cc1
inactive: all assays above

C[C@@H]1CCC[C@H](C)N1CCCC(O)(c1ccccc1)c1ccccn1 (stereo partly drawn)
inactive: all assays above

CCOC(=O)NNc1nncc2ccccc12
inactive: all assays above

CCN1C(=O)c2ccccc2C1Nc1ccc(OCCN2CCCCC2)cc1 (stereo not drawn)
inactive: all assays above

CCCCCCn1c(=O)c2c(ncn2C)n(C)c1=O
inactive: all assays above

CN(C(=O)C(Cl)Cl)c1ccc(OC(=O)c2ccco2)cc1
inactive: all assays above

O=C(O)c1[nH]n(-c2ccc(S(=O)(=O)O)cc2)c(=O)c1N=Nc1ccc(S(=O)(=O)O)cc1
inactive: all assays above

C[C@H]1NCc2cc(-c3ccc4c(=O)c(C(=O)O)cn(C5CC5)c4c3OC(F)F)ccc21
inactive: all assays above

CN1CC(=O)N2[C@H](c3ccc4c(c3)OCO4)c3[nH]c4ccccc4c3C[C@@H]2C1=O
inactive: all assays above

CNC(=O)c1c(I)c(NC(C)=O)c(I)c(C(=O)O)c1I
inactive: all assays above

C[C@@H](C1=C(CCN(C)C)Cc2ccccc21)c1ccccn1
inactive: all assays above
